We go through 101 compounds from PubChem BioAssay AID686978 (National Center for Advancing Translational Sciences (NCATS), 2013).

Where “and” joins values, the source holds several entries; their conditions need not be identical. Identical values can stand only once. Among all 420,000 compounds or so, about 64,000 (15%) were called active. Another 27% or so got no clear call; they are omitted. Calls follow the shape of the dose curve; as a rule, active = well fitted inhibition curve with a large enough effect; inconclusive = small, poorly fitted or top-dose-only effect; inactive = flat fitted curve, though single readings scatter. The list is a sample of the results. A call without a number means that no potency is given here.
Potency is read from the fitted curve at half-maximal effect.

The experiment can be described thus: qHTS for Inhibitors of human tyrosyl-DNA phosphodiesterase 1 (TDP1): qHTS in cells in absence of CPT. Also: nearly all actives have a fitted effect of over 55% in size. The note with it: DT40 Tdp1-/- hTDP1 cells, no CPT, ATP luminescence, 48 h; activity change, negative = growth inhibition: at 46.2 µM (top of the series). An outline of the steps: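 Stably hTDP1-transfected Tdp1-null chicken DT40 cells were treated with library compounds minus camptothecin and grown for at least 48 hr at 37 °C, after which cellular ATP was quantified by luminescence.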
Background: In qHTS, concentration-response curves come from the screen itself.
Turning to `CC[C@]1(O)CC2CN(CCc3c([nH]c4ccccc34)[C@@](C(=O)OC)(c3cc4c(cc3OC)N(C=O)[C@H]3[C@@](O)(C(=O)OC)[C@H](OC(C)=O)[C@]5(CC)C=CCN6CC[C@]43[C@@H]65)C2)C1` (stereo partly specified), the Potency entry is “inactive”.

Take `CCOc1ccccc1CN1CCN(C2CCC2)CC1CCO` (stereo unspecified): the Potency result is “inactive”. The same measure for `COc1cc(C(=O)Nc2nccs2)cc(OC)c1OC`: “inactive”; for `O=C(NC(=S)Nc1ncccn1)c1ccccc1Br`: “inactive”; for `COc1ccc(OC)c2sc(N3CCN(C(=O)C4COc5ccccc5O4)CC3)nc12` (stereo unspecified): 16.4 µM (active). Regarding `CC(NC(=O)c1cccc(S(=O)(=O)N2CCc3ccccc3C2)c1)c1ccco1` (stereo unspecified), the Potency entry was “inactive”. `CCOc1ccc(NC(=O)c2cc(C)nc3ccccc23)cc1`: the Potency result is “inactive”. For `CC(=O)c1c(C)n(S(=O)(=O)c2ccc(Cl)cc2)c2ccc(NS(=O)(=O)c3ccc(Cl)cc3)cc12`, the Potency is 14.6 µM (active).

Take `CC1(C(=O)Nc2ccc3c(c2)OCCO3)CN(S(C)(=O)=O)CC(=O)N1Cc1cccc(F)c1` (stereo unspecified): the Potency result is “inactive”. The same measure for `CCCCC1S/C(=N/N=C/c2cccs2)NC1=O` (stereo unspecified): 18.4 µM (active). For the compound `Cc1ccc(N2CC(C(=O)N3CCC4(CC3)CC(=O)c3ccccc3O4)CC2=O)cc1C` (stereo unspecified), the Potency was 14.6 µM (active). With `O=C(NC(=S)Nc1ccc(S(=O)(=O)N2CCOCC2)cc1)c1ccccc1[N+](=O)[O-]` the entry was “inactive”; with `CSc1c(SCc2ccccc2)cnn(Cc2ccccc2)c1=O`, “inactive”. The same measure for `COc1ccc(NC(=O)Nc2ccc3c(c2)C(=O)N([C@H](C)CO)C[C@H](C)[C@@H](CN(C)C(=O)Nc2ccc4c(c2)OCO4)O3)cc1`: “inactive”; for `CCCn1nc(C(=O)NNC(=O)CSCC(=O)Nc2cc(C)on2)c2ccccc2c1=O`: “inactive”; for `Cn1c(SCC(=O)Nc2nccs2)nnc1-c1cccnc1`: “inactive”. The same measure for `CCOC(=O)/C=c1\s/c(=C\c2ccc(C#N)cc2)c(=O)n1CC(=O)Nc1cccc(C)c1C`: 5.17 µM (active); for `Nc1ccc(SCCN2C(=O)c3ccccc3C2=O)cc1`: “inactive”; for `O=C(CSc1nnc(-c2ccc([N+](=O)[O-])cc2)o1)Nc1ccccn1`: “inactive”.

In the case of `O=C(NC1CC2CCCC(C1)N2C(=O)N1CCCCC1)C1CCCCC1` (stereo unspecified), the Potency result is “inactive”.

For `Cc1ccccc1NC(=O)CCOc1ccccc1`, the Potency result is “inactive”. On to `C=CCn1c(SCC(=O)Nc2ccc(NC(C)=O)cc2)nc2sc(C)c(C)c2c1=O`, for which the Potency entry is “inactive”. The same measure for `CCC(C)[C@H]1COCCS(=O)(=O)N1Cc1ccc(C)cc1` (stereo partly specified): “inactive”. For `O=C(CN1CCCCC1)NC(=O)Nc1ccccc1F`, the Potency result was “inactive”. With `Cc1cc(N=CC2=C(O)CCCC2=O)no1` the entry was “inactive”; with `CC(NC(=O)Nc1cccc([N+](=O)[O-])c1)c1ccc2c(c1)OCO2` (stereo unspecified), “inactive”; with `O=C(O)c1ccc(Cn2cnc3c(=S)nc[nH]c32)cc1`, “inactive”. Consider `CCCNC(=O)CCc1c(C)nc2c(c(C)nn2-c2ccccc2)c1C`, for which the Potency entry was “inactive”.

On to `COc1ccc(C(C)NC(=O)C2CCCC2)cc1` (stereo unspecified), for which the Potency entry is “inactive”. The same measure for `COC(=O)c1ccccc1C(=O)NCc1nc(N2CCCC2)c2cccc(C)c2n1`: “inactive”; for `Cc1ccc(NC(=O)CN2c3ccccc3S(=O)(=O)c3ccccc32)cc1F`: 18.4 µM (active). With `CCc1cccc(NC(=O)CCC(=O)O)c1` the entry was “inactive”.

Take `COc1ccc(/C=N/NC(=O)c2ccc(Cl)cc2)cc1COC(C)=O`: the Potency entry is “inactive”. Regarding `COc1cccc(CNC(=O)CCN2C(=S)NC(C)(C)CC2C)c1` (stereo unspecified), the Potency entry is “inactive”. The same measure for `O=C(Nc1cc(-c2nn(CC(=O)N3CCCCC3)c(=O)c3ccccc23)ccc1N1CCOCC1)c1ccc(Cl)cc1`: “inactive”; for `CCC(=NC1CC(C)(C)NC(C)(C)C1)C1=C(O)CC(C)(C)CC1=O`: “inactive”; for `CC(C)(C)n1nc2c(c1NC(=O)c1cc3ccccc3o1)CSC2`: “inactive”. With `Cc1ccc(S(=O)(=O)NC(=O)N2CCCC(C)(C)C2)cc1` the entry was “inactive”.

In the case of `CCOC(=O)Cn1c2c(c(-c3ccccc3OC)cc1=O)CCCC2`, the Potency result is “inactive”. Turning to `OC[C@@H]1CN(Cc2ccc(-c3ccccc3)cc2)C[C@H](n2cnc3c(NC4CCCC4)ncnc32)O1`, the Potency is 1.3 µM (active).

Take `O=C(Nc1ccc(-c2csc(Nc3cccc(C(F)(F)F)c3)n2)cc1)c1cccc(C(F)(F)F)c1`: the Potency was 6.51 µM (active). With `COc1ccc(CC(=O)NC(C)CCc2ccccc2)cc1` (stereo unspecified) the entry was “inactive”; with `Cn1c(=N)n(CC(O)c2cccs2)c2ccccc21` (stereo unspecified), “inactive”; with `O=C(O)c1ccc(NC(=O)c2ccc(COc3ccc(Cl)cc3)o2)cc1`, “inactive”. As for `Oc1c(C=Nc2cccc3nsnc23)ccc2ccccc12`, the Potency result was “inactive”. With `COc1ccccc1N1CCN(c2ncnc3onc(-c4cccc(Cl)c4)c23)CC1` the entry was “inactive”. `COC(=O)C1=C(C)NC(=S)NC1c1ccc(OCC(=O)N2CC(C)OC(C)C2)c(OC)c1` (stereo unspecified): the Potency result is “inactive”.

Take `CNC(=S)NNC(=O)c1cccn(Cc2ccccc2)c1=O`: the Potency entry was “inactive”. The same measure for `COc1ccc(/C=C/c2ccccn2)cc1OC`: 12.6 µM (active); for `Cc1ccc(NC(=O)Cc2ccc(NC(=O)N3CCCCc4ccccc43)cc2)cc1`: 23.1 µM (active); for `CC(=O)c1ccc(S(=O)(=O)N2CCN(C(=O)/C=C/c3ccc4ccccc4n3)CC2)cc1`: “inactive”. With `COc1ccc(N(C)S(=O)(=O)c2cccc3nsnc23)cc1` the entry was “inactive”; with `Cc1ccc(S(=O)(=O)N(C)CC(=O)NC2CCCC2)cc1`, “inactive”.

As to `O=c1cccc(-c2ccc(Br)cc2)o1`, the Potency result was “inactive”. As to `COc1ccc(OC)c2[nH]c(=O)c(CCNC(=O)C(C)(C)C)cc12`, the Potency entry is “inactive”. The same measure for `COc1ccc(CCNS(=O)(=O)c2ccc(F)cc2)cc1OC`: “inactive”; for `CN(Cc1ccccc1)C(=O)C(=O)c1cn(CC(=O)N2CCCC2)c2ccccc12`: “inactive”; for `CN1CCn2cnc(C(=O)NCC(=O)OC(C)(C)C)c2C1=O`: “inactive”. `O=C(NC1CCN(C(=S)NCc2ccco2)CC1)c1ccc(F)cc1`: the Potency entry was “inactive”. As to `COc1ccc(Cc2nnc(SCC(=O)c3cccc([N+](=O)[O-])c3)n2C)cc1`, the Potency entry is “inactive”. Regarding `O=C1C(=O)N(CCCO)C(c2ccccc2)/C1=C(\O)c1ccc(Br)cc1` (stereo unspecified), the Potency entry was “inactive”.

Consider `Cc1oc(CC(C)C)c(CN2CCCC2)c1C(=O)O`, for which the Potency result is “inactive”. With `CC1CCN(CCCNC(=O)CN2C(=O)CSc3ccc(S(=O)(=O)N4CCCCC4)cc32)CC1`, the Potency result is “inactive”. The same measure for `O=C(CCn1c(SCC(=O)c2ccccc2)nc2ccccc2c1=O)NCc1ccc(F)cc1`: “inactive”; for `COc1ccc(S(=O)(=O)N2CCN(C(C)C(=O)Nc3ccc(C(C)C)cc3)CC2)cc1` (stereo unspecified): 14.6 µM (active); for `CCCCCCCCCCCCCCCC(=O)OC/C=C(C)/C=C/C=C(C)/C=C/C1=C(C)CCCC1(C)C`: “inactive”.

On to `COc1ccccc1C(C)NC(=O)Cc1ccsc1` (stereo unspecified), for which the Potency result was “inactive”. With `COc1ccc2c(c1)CC[C@@H]1[C@@H]2CC[C@]2(C)C(=O)CC[C@@H]12`, the Potency entry was “inactive”. For the compound `CCc1ccc(C(=O)OCC(=O)NCC(F)(F)F)cc1`, the Potency entry was “inactive”. In the case of `O=C(Cc1nn[nH]n1)NCCC1=CCCCC1`, the Potency result is “inactive”. The same measure for `COc1ccccc1N1CCN(CCN2C(=O)c3ccccc3C(C)(C)C2=O)CC1`: 26.6 µM (active) and 23.1 µM (active); for `COc1ccc(NC(=O)c2oc3ccc(S(=O)(=O)N4CCOCC4)cc3c2C)cc1`: 10.3 µM (active); for `O=C(Nc1cc2ccccc2oc1=O)C1CCCCC1`: “inactive”. With `Cc1cccc(C)c1N1C(=O)CN(Cc2ccccc2)C1=S` the entry was “inactive”. Turning to `C(=Nc1ccc(/C=C/c2ccnc3ccccc23)cc1)c1cc2c3c(c1)CCCN3CCC2`, the Potency was 11.2 µM (active). With `Cc1cc2c3ccccc3[nH]c(=O)n2n1` the entry was “inactive”. Turning to `CCOC(=O)c1ccc2[nH]c3c(c2c1)CCCC3NC=O` (stereo unspecified), the Potency result was “inactive”.

Regarding `Cc1c(C)c2ccc(OCC(=O)N3CCC(C(=O)O)CC3)c(C)c2oc1=O`, the Potency result was “inactive”.

Take `CCCCn1c(N)c(N(CC(C)C)C(=O)c2cccc(S(=O)(=O)N3CCN(C(C)=O)CC3)c2)c(=O)[nH]c1=O`: the Potency result is “inactive”. On to `COc1ccc(CNC(=O)c2cc(C(=O)C3CC3)c[nH]2)cc1`, for which the Potency entry is “inactive”. The same measure for `CC(=O)Nc1ccc(C(=O)Nc2cc(S(=O)(=O)N3CCOCC3)ccc2N2CCOCC2)cc1`: “inactive”; for `CCSc1ccccc1C(=O)Nc1ccc2c(c1)OCO2`: “inactive”; for `Cc1ccc(-n2c(SCC(=O)c3ccccc3)nc3c([nH]c4ccccc43)c2=O)cc1`: 3.66 µM (active).

In the case of `Cc1cc(C)cc(NC(=O)CCN2C(=O)c3ccccc3C2=O)c1`, the Potency result was “inactive”.

For the compound `CCOC(=O)COc1ccc(Cl)cc1C1NC(=O)NC(C)=C1C(C)=O` (stereo unspecified), the Potency entry is “inactive”.

With `CCOC(=O)C1CCN(C(=O)CC2C(=O)N(Cc3ccccc3)C(C)c3nc4ccccc4n32)CC1` (stereo unspecified), the Potency result was “inactive”. `CCC(C)N(C(=O)Cn1nc(C)c([N+](=O)[O-])c1C)C1CCS(=O)(=O)C1` (stereo unspecified): the Potency entry was “inactive”. For the compound `O=S(=O)(NCCc1ccccc1)c1ccccc1`, the Potency result is “inactive”. With `CC(=O)OC(C)C[N+](C)(C)C` (stereo unspecified) the entry was “inactive”.

Consider `O=C(COc1ccccc1)Nc1cc2c3c(c1)CC(=O)N3CCC2`, for which the Potency result was “inactive”. With `COc1ccc(Nc2cc(C)nc(-n3nc(C)cc3C)n2)cc1` the figure was 0.184 µM (active); with `CC(NC(=O)COC(=O)c1ccc(Cl)cc1O)c1ccc(F)cc1` (stereo unspecified), “inactive”.

With `CN(Cc1ccccc1)C(=O)[C@@H]1CCCN1C(=O)[C@@H]1CCCN1C(=O)c1c(F)cccc1F`, the Potency result was “inactive”.

As to `C/C=N/N(c1ccccc1)c1ccccc1`, the Potency entry was “inactive”. The same measure for `COC(=O)c1cc(-c2cccs2)nc2ccccc12`: “inactive”. With `Clc1ccc(C(Cn2ccnc2)OCc2ccsc2Cl)c(Cl)c1` (stereo unspecified) the figure was 16.8 µM (active); with `CCOC(=O)c1c(NC(=O)CN2C(=O)NC3(CCC(C)CC3)C2=O)sc(C)c1CC` (stereo unspecified), “inactive”. For `CN(C(=O)CN1C(=O)CCSc2ccc(S(=O)(=O)N3CCCC3)cc21)c1ccccc1`, the Potency result is “inactive”. `CCNS(=O)(=O)c1ccc(CCC(=O)N2CCN(c3cc(Cl)ccc3C)CC2)cc1`: the Potency was 11.6 µM (active). The same measure for `Cc1ccc(Cl)cc1NC(=O)CN1CCN(S(=O)(=O)N2CCOCC2)CC1`: “inactive”; for `COC(=O)c1sccc1NC(=S)Nc1ccc(C)cc1`: “inactive”.
